Values joined by “and” are separate entries in the source; they are usually repeats but may differ in a detail not shown here. Identical values can stand only once. Like-named read-outs stand apart in the source and are kept apart here.
Experiments:
Conditions in all cases: concentration: 1 μM, replicates: in singlicate, n = 1
[1] = system: CSNK1A1L
[2] = system: CSNK1A1
[3] = system: CSNK1D
[4] = system: CSNK1E
[5] = system: CSNK1G1
[6] = system: CSNK1G2
[7] = system: CSNK1G3
[8] = system: CSNK2A1
[9] = system: CSNK2A2
[10] = system: T1, CTK
T1 construct: gene MATK
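Note: KINOMEscan kinase panel screen.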

Compound	%Inh [1] [%]	%Inh [2] [%]	%Inh [3] [%]	%Inh [4] [%]	%Inh [5] [%]	%Inh [6] [%]	%Inh [7] [%]	%Inh [8] [%]	%Inh [9] [%]	%Inh [10] [%]	%Inh ([3]; 1 µM)	%Inh ([5]; 1 µM)	%Inh ([6]; 1 µM)	%Inh ([7]; 1 µM)	%Inh ([8]; 1 µM)	%Inh ([9]; 1 µM)	%Inh ([10]; 1 µM)	%Inh ([1]; 1 µM)	%Inh ([2]; 1 µM)	%Inh ([4]; 1 µM)
Cc1ccc(C(=O)NCC(N)=O)cc1-n1c(C)cc(OCc2ccc(F)cc2F)c(Br)c1=O	26	25	19	0	22	10	8	0	0	0	–	–	–	–	–	–	–	–	–	–
Fc1ccc(-c2ncn(CCCN3CCOCC3)c2-c2cccnc2)cc1 [SB-211743]	0	22	4	24	0	0	17	0	0	32	–	–	–	–	–	–	–	–	–	–
Cc1c(Cn2c(C)nn3c(=O)cc(N4CCOC(C)C4)nc23)cccc1C(F)(F)F (stereo not drawn) [GSK2344444]	0	0	0	0	0	0	18	12	9	2	–	–	–	–	–	–	–	–	–	–
Cl.Cl.Cl.Fc1ccc(-c2ncn(C3CCNCC3)c2-c2ccnc(Nc3ccccc3)n2)cc1 [SB-238039]	98.9	97.7	–	99.9	–	–	–	–	–	–	95.2% and 93.4%	78% and 75%	99.5% and 98.9%	99.2% and 96.6%	0% and 19%	0% and 25%	40% and 1%	–	–	–
O=C1NC(=O)C(N2CCc3ccccc32)=C1c1cccc(Cl)c1 [SB-408010]	0	19	0	0	5	0	0	0	13	53	–	–	–	–	–	–	–	–	–	–
O=C(NCCNc1ccnc(Nc2ccc(F)cc2)n1)Nc1ccccc1F [GSK1379880]	16	0	11	9	1	0	16	0	3	0	–	–	–	–	–	–	–	–	–	–
Fc1ccc(-c2nn3c(OCC(F)(F)F)cccc3c2-c2ccncc2)cc1 [GW514784]	35	92.9	96.4	99	0	0	16	0	0	0	–	–	–	–	–	–	–	–	–	–
Cn1ccc2ncnc(Oc3ccc(NC(=O)Nc4ccncc4)c(Cl)c3)c21	0	0	0	0	0	0	0	0	0	0	–	–	–	–	–	–	–	–	–	–
NCCNS(=O)(=O)c1ccc(-c2ccnc3[nH]ccc23)cc1 [GSK977617]	–	–	–	–	–	–	–	–	–	0	77% and 70%	20% and 0%	58% and 24%	51% and 59%	72% and 56%	63% and 56%	–	76% and 61%	88% and 93.1%	85% and 86%
O=C(Nc1cccc(-c2nn3ncccc3c2-c2ccnc(Nc3cccc(C(F)(F)F)c3)n2)c1)c1c(F)cccc1F [GSK299495]	24	0	12	82	0	0	18	0	0	0	–	–	–	–	–	–	–	–	–	–
N#Cc1ccc(-c2cc(-c3c[nH]nc3-c3ccccn3)ccn2)cc1 [GW693028]	12	19	62	32	8	0	8	0	5	0	–	–	–	–	–	–	–	–	–	–
[2H]C([2H])(c1cccc(C(F)(F)F)c1C)n1ccn2c(=O)nc(N3CCOCC3)cc12 [GSK2336394]	16	0	19	12	9	0	19	0	0	0	–	–	–	–	–	–	–	–	–	–
Cc1nnc(-c2ccc(C)c(-c3ccc(C(=O)Nc4ccc(NS(C)(=O)=O)cc4)cc3)c2)o1 [GW702865]	0	0	14	0	0	15	17	0	15	0	–	–	–	–	–	–	–	–	–	–
Cc1cccc(-c2nc(Nc3ccc4ncsc4c3)c3ccccc3n2)n1 [GW867588]	0	0	0	6	0	0	0	0	18	0	–	–	–	–	–	–	–	–	–	–
CC(C)(C)n1cnc2c(N)ncnc21 [SKF-97359]	16	40	0	39	0	0	2	0	0	21	–	–	–	–	–	–	–	–	–	–
COc1ccc(Nc2ncc(C#N)c(Nc3ccccc3C(N)=O)n2)cc1N1CCN(C)CC1.Cl [GSK1558669]	97.3	82	66	78	50	0	27	99.7	99.9	56	–	–	–	–	–	–	–	–	–	–
O=C(c1ccc(-c2cc(-c3c[nH]nc3-c3ccccn3)ccn2)cc1)N1CCOCC1 [GW812171]	0	32	49	17	19	0	0	0	0	49	–	–	–	–	–	–	–	–	–	–

Compound	%Inh [1] [%]	%Inh [2] [%]	%Inh [3] [%]	%Inh [4] [%]	%Inh [5] [%]	%Inh [6] [%]	%Inh [7] [%]	%Inh [8] [%]	%Inh [9] [%]	%Inh [10] [%]	%Inh ([3]; 1 µM)	%Inh ([5]; 1 µM)	%Inh ([6]; 1 µM)	%Inh ([7]; 1 µM)	%Inh ([8]; 1 µM)	%Inh ([9]; 1 µM)	%Inh ([10]; 1 µM)	%Inh ([1]; 1 µM)	%Inh ([2]; 1 µM)	%Inh ([4]; 1 µM)
Cc1cccc(-c2nc(-c3ccc(S(C)(=O)=O)cc3)sc2-c2ccncc2)c1	9	18	16	36	0	20	0	0	14	0	–	–	–	–	–	–	–	–	–	–
O=C(NOCC1CC1)c1ccc(F)c(F)c1Nc1ccc(I)cc1Cl	0	3	0	3	0	0	0	0	18	0	–	–	–	–	–	–	–	–	–	–
COc1ccc(S(=O)(=O)NC2CCN(c3cc(C)nc(Nc4cccc(C#N)c4)n3)CC2)cc1.O=C(O)C(F)(F)F [GSK1653539]	0	0	19	54	12	0	30	0	4	0	–	–	–	–	–	–	–	–	–	–
c1ccc(-c2n[nH]cc2-c2ccnc3ccccc23)nc1 [GW271431]	19	38	60	69	20	0	24	0	23	0	–	–	–	–	–	–	–	–	–	–
Cl.Oc1cccc(Nc2ccnc3cc(-c4ccncc4)ccc23)c1 [GW494601]	42	55	28	45	40	0	22	0	0	0	–	–	–	–	–	–	–	–	–	–
CN1c2ccc(CNc3ccc(F)cc3)cc2-c2c(cnn2C)S1(=O)=O	0	1	0	0	0	0	0	0	0	0	–	–	–	–	–	–	–	–	–	–
CN(C1=C(c2ccccc2)C(=O)NC1=O)c1ccccc1 [SB-334860]	0	0	19	17	7	0	22	1	21	0	–	–	–	–	–	–	–	–	–	–
CSc1ccc(-c2cc3ncnc(SCC(=O)O)c3s2)cc1	11	21	0	0	1	0	0	22	17	14	–	–	–	–	–	–	–	–	–	–
NS(=O)(=O)c1cccc(-c2ccc3ncc(N4CCOCC4)nc3c2)c1 [GSK1535721]	0	0	16	0	12	0	19	4	18	0	–	–	–	–	–	–	–	–	–	–
O=C1Cc2cc(Nc3nc(NCc4cccc(S(=O)(=O)C(F)(F)F)c4)ncc3C(F)(F)F)ccc2N1	0	12	0	0	11	0	0	12	5	5	–	–	–	–	–	–	–	–	–	–
Cc1cccc(Cn2ccn3c(=O)cc(N4CCOCC4)nc23)c1 [GSK2297542]	18	19	48	55	27	16	25	2	22	0	–	–	–	–	–	–	–	–	–	–
Cc1cn2c(=O)cc(N3CCOCC3)nc2n1Cc1cccc(Cl)c1Cl [GSK2334006]	29	48	43	45	17	6	26	11	18	0	–	–	–	–	–	–	–	–	–	–
Nc1nccc(-c2c(-c3ccc(F)cc3)ncn2C2CCN(CC(F)(F)F)CC2)n1 [SB-236560]	2	92.7	86	96.6	0	1	0	0	0	7	–	–	–	–	–	–	–	–	–	–
CCn1cnc2c(N)ncnc21 [GW345098]	14	28	21	55	9	0	16	12	19	51	–	–	–	–	–	–	–	–	–	–
NS(=O)(=O)CCc1cccc(Nc2nccc(-c3c(-c4cccc(NC(=O)c5c(F)cccc5F)c4)nn4ccccc34)n2)c1 [GSK336735]	7	0	33	90.4	14	5	19	9	9	0	–	–	–	–	–	–	–	–	–	–
CC(C)Oc1ccc2c(-c3ccnc(Nc4ccc(N5CCN(C)CC5)cc4)n3)cnn2n1 [GW696155]	0	46	37	28	28	0	19	94.6	98.9	0	–	–	–	–	–	–	–	–	–	–

— PMC5540273 (PLoS ONE, 2017)
